Compounds without any hit were thinned out: in the full panel of roughly 83,000, 20% have a hit.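 Interpretation: 100, growth as untreated; towards 0, rising growth inhibition; 0, no net growth; 0 to -100, cell death. Compounds scoring below 10 were considered active.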 Unmarked numbers belong to inactive results. Calls of active or inactive are those of the source.

Among the test systems are SR leukemia; RPMI-8226 leukemia; OVCAR-8 ovarian; OVCAR-5 ovarian; OVCAR-4 ovarian; SK-OV-3 ovarian; IGROV1 ovarian; OVCAR-3 ovarian; HS 578T breast; NCI/ADR-RES ovarian.
Experiment in all cases: NCI-60 one-dose screen, 48 h (100 = growth as untreated, 0 = no growth, -100 = all killed)
Holding throughout (settings): 10 µM unless noted

With `CCCCCN1C(=O)/C(=c2\sc3n(c2=O)C2C(NN=3)N(CC)C(=O)N2CC)c2ccccc21` (stereo not given), the growth in the test with SR leukemia was 1.69% (active); in the test with RPMI-8226 leukemia, 8.52% (active); in the test on OVCAR-8 ovarian, -53.2% (active); in the test on OVCAR-5 ovarian, -4.09% (active); in the test with OVCAR-4 ovarian, -56.7% (active); in the test with SK-OV-3 ovarian, 13.3%. Further, the growth is 2.27% (active) in the test with IGROV1 ovarian, -74.5% (active) in the test on OVCAR-3 ovarian, -17.6% (active) in the test on HS 578T breast and -11.1% (active) with NCI/ADR-RES ovarian.
For `Cc1cc(C(=O)Nc2ncc(Cc3cccc(C(F)(F)F)c3)s2)c2ccccc2n1`, the growth with SR leukemia is 9.35% (active); with RPMI-8226 leukemia it was 33.9%; in the test on OVCAR-8 ovarian it was 43.4%; in the test with OVCAR-5 ovarian, 47.7%; with OVCAR-4 ovarian, 42.4%; in the test on SK-OV-3 ovarian it was 36%. Besides, the growth with IGROV1 ovarian was 31.5%; with OVCAR-3 ovarian it was 13.3%; in the test on HS 578T breast, -0.594% (active); in the test with NCI/ADR-RES ovarian, 16.4%.
In the case of `CCSC(SCC)c1ccc(Cl)cc1`, the growth in the test with SR leukemia is 109%; in the test on RPMI-8226 leukemia, 106%; in the test with OVCAR-8 ovarian, 107%; with OVCAR-5 ovarian, 109%; in the test with OVCAR-4 ovarian, 108%; with SK-OV-3 ovarian it was 101%. The growth in the test with IGROV1 ovarian was 117%; in the test on OVCAR-3 ovarian it was 113%; in the test with HS 578T breast, 102%; in the test with NCI/ADR-RES ovarian it was 97.1%.
For `CN(/C(N)=N/N=C/c1c2ccccc2cc2ccccc12)C1CCCCC1`, the growth in the test with SR leukemia was 0.552% (active); in the test on RPMI-8226 leukemia it was 2.66% (active); with OVCAR-8 ovarian, 56.3%; with OVCAR-5 ovarian, 78.8%; with OVCAR-4 ovarian, 27.6%; in the test with SK-OV-3 ovarian it was 66%. Moreover, the growth is 40.3% with IGROV1 ovarian, 58.8% in the test on OVCAR-3 ovarian, 66.6% with HS 578T breast and 45% in the test with NCI/ADR-RES ovarian.
As for `OCCn1cc(-c2nc(-c3c[nH]c4ncccc34)cs2)c2cc(F)ccc21`, the growth with SR leukemia was 22%; in the test with RPMI-8226 leukemia, 53.6%; with OVCAR-8 ovarian, 80.2%; with OVCAR-5 ovarian, 84.3%; in the test with OVCAR-4 ovarian it was 52.4%; in the test with SK-OV-3 ovarian, 70.1%. The growth in the test with IGROV1 ovarian is 44.7%; in the test on OVCAR-3 ovarian, 81%; in the test with HS 578T breast, 70.9%; in the test with NCI/ADR-RES ovarian it was 82.6%.
Consider `N#CC1=C(N)Oc2c(sc3c(Br)cccc23)C1c1ccc(Cl)cc1` (stereo not given), for which the growth in the test with SR leukemia was 4.58% (active); in the test with RPMI-8226 leukemia, 12.6%; in the test with OVCAR-8 ovarian it was 23%; with OVCAR-5 ovarian, 26.3%; in the test with OVCAR-4 ovarian, 61.2%; in the test on SK-OV-3 ovarian it was 27.1%. Moreover, the growth with IGROV1 ovarian was 27.2%; in the test with OVCAR-3 ovarian, 0.89% (active); in the test with HS 578T breast, 26.4%; with NCI/ADR-RES ovarian it was 0.969% (active).
Regarding `CCCNc1nc2ccccc2c2c1S(=O)(=O)c1ccc(Cl)cc1C2=O`, the growth with SR leukemia was 8.34% (active); in the test with RPMI-8226 leukemia it was -10.2% (active); in the test with OVCAR-8 ovarian it was 3.78% (active); with OVCAR-5 ovarian it was 8% (active); with OVCAR-4 ovarian, 13.1%; with SK-OV-3 ovarian, 32.2%. Also, the growth in the test with IGROV1 ovarian is 24.6%; in the test on OVCAR-3 ovarian, -17% (active); in the test with HS 578T breast, 7.32% (active); with NCI/ADR-RES ovarian, 8.31% (active).
Take `COC(=O)CC[C@@H]1O[C@@H](c2cccc(C(F)(F)F)c2)[C@@H](O)[C@H]1O`: the growth was 97.1% with SR leukemia; 109% with RPMI-8226 leukemia; 110% in the test with OVCAR-8 ovarian; 97.1% with OVCAR-5 ovarian; 105% in the test with OVCAR-4 ovarian; 97.8% with SK-OV-3 ovarian. Further, the growth in the test with IGROV1 ovarian is 112%; in the test on OVCAR-3 ovarian, 99.4%; with HS 578T breast, 93.8%; in the test on NCI/ADR-RES ovarian, 108%.
With `CC(C)=CCCC(C)c1ccc(C)c2c1OCN(CCCCCO)C2` (stereo not given), the growth is 66.6% in the test with SR leukemia; 76.7% in the test on RPMI-8226 leukemia; 90.1% with OVCAR-8 ovarian; 87.4% with OVCAR-5 ovarian; 95.4% in the test on OVCAR-4 ovarian; 88.8% in the test on SK-OV-3 ovarian. Moreover, the growth in the test with IGROV1 ovarian is 90.4%; with OVCAR-3 ovarian it was 99.7%; with HS 578T breast it was 81.2%; with NCI/ADR-RES ovarian it was 75.9%.
As to `CCN(CC)S(=O)(=O)c1ccc(S(=O)(=O)N2CCC[C@@H](C(=O)N3CCN(c4nc(C(C)C)no4)CC3)C2)cc1`, the growth with SR leukemia was 31.6%; in the test with RPMI-8226 leukemia, 54.8%; with OVCAR-8 ovarian it was 61.3%; in the test with OVCAR-5 ovarian, 102%; with OVCAR-4 ovarian, 30.8%; in the test on SK-OV-3 ovarian, 87.3%. For the same compound, the growth was 86.2% in the test on IGROV1 ovarian, 75.6% in the test with OVCAR-3 ovarian, 82.8% with HS 578T breast and 58.9% in the test on NCI/ADR-RES ovarian.
`COc1cc(C2CC(c3ccc(Nc4nc(Nc5ccc(Cl)cc5)nc(Nc5ccc(Cl)cc5)n4)cc3)=NN2C(C)=O)cc(OC)c1OC` (stereo not given): the growth in the test on SR leukemia was 72.7%; with RPMI-8226 leukemia, 32%; in the test with OVCAR-8 ovarian, 107%; with OVCAR-5 ovarian, 92.8%; in the test on OVCAR-4 ovarian, 97.3%; in the test on SK-OV-3 ovarian, 126%. For the same compound, the growth with IGROV1 ovarian is 85.7%; in the test on OVCAR-3 ovarian, 105%; in the test with HS 578T breast, 122%; in the test with NCI/ADR-RES ovarian, 92.7%.

These data come from PubChem BioAssay (NCI).
